Measured values as given in PubChem BioAssay (NCI).
Compounds without any hit were thinned out: in the full panel of roughly 83,000, 20% have a hit.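 Single-dose data. Exposure time 48 hours. Values below 10 considered active.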 Values without a mark were called inactive. The source made the active and inactive calls.

system: HL-60(TB) leukemia; test: NCI-60 one-dose screen, 48 h (100 = growth as untreated, 0 = no growth, -100 = all killed); conditions: 10 µM unless noted

Structure (SMILES) | growth
CN1C/C=C\CCOc2cccc(c2)-c2ccnc(n2)Nc2cccc(c2)C1 | -51.9% (active)
O=C1/C(=C/c2c[nH]c(=O)[nH]c2=O)SC(=S)N1Cc1ccccc1 | 99.3%
CCOc1nc(-c2ccccc2)cc2c(O)c(C(=O)N/N=C/c3ccc(OC)cc3)[nH]c(=O)c12 | 65.1%
CC/C=C1/C(=O)C=C[C@@H]1C/C=C\CCCC(=O)O | 52.1%
Cc1ccc(-c2nc(N3CCCNCC3)c3oc(-c4ccc(C)cc4)nc3n2)cc1 | -69.3% (active)
c1ccc2c(c1)nc(CN1CCOCC1)n1cc(N3CCCC3)nc21 | 83.4%
O=C(NCCNc1nccc(-c2c(-c3cccc(O)c3)nc3sccn23)n1)c1ccc(N2CCOCC2)c(C(F)(F)F)c1 | 113%
O=C1/C(=C/c2cccc(F)c2)CN(C(=O)C(Cl)Cl)C/C1=C\c1cccc(F)c1 | -41.6% (active)
CC(=O)c1nn(-c2ccccc2)c(=Nc2ccccc2)cc1C | 106%
Cc1cc(N2CCCCC2)nc(NC2CCCC(Nc3ccnc4cc(Cl)ccc34)C2)n1 (stereo not given) | -63.6% (active)
COc1cccc(NC(=O)c2sc3nc4c(cc3c2N)CN(Cc2ccccc2)CC4)c1 | 50.1%
Oc1ccc(CCC2CCCC(CCc3ccc(OCCF)cc3)N2)cc1 (stereo not given) | 82%
O=C(/C=C(\Nc1ccccc1)c1ccccc1)c1cn(-c2ccc([N+](=O)[O-])cc2)nn1 | 114%
CC(=O)n1c(-c2ccc(Cl)cc2)nc2c(c1=O)C(c1ccc(Cl)cc1)c1sc3c(Cl)cccc3c1O2 (stereo not given) | -15.4% (active)
CCOC(=O)c1c(C)nc2ccccc2c1/C=C/c1ccccc1 | 81.8%
Clc1cc(Br)ccc1-c1ccc(CNCC2CCNCC2)o1 | 67.7%
CCC(=O)Oc1ccc(/C(=C(\C)c2ccccc2)c2ccc(OCCN3CCCCC3)cc2)cc1 | 68.2%
O=C1C=CC2=C3c4cc(O)c(O)cc4CC3(O)COC2=C1O (stereo not given) | 102%
COc1ccc(/C=N/C2=NNC(C)(c3ccccc3O)N2C(Cc2c[nH]c3ccccc23)C(=O)O)cc1 (stereo not given) | -21.9% (active)
O=C(Nc1ccc(F)cc1)Nc1ccc(CCO)cc1 | 101%

Structure (SMILES) | growth
COC12C=C/C(=C(/C(=O)OCCSc3ccnn3C)C(=O)CCCCCCCCC3(OC)C=C/C(=C(/C(=O)OCCSc4ccnn4C)C(=O)CCCCCCCC1)O3)O2 | -6.91% (active)
CN1CCN(CC(=O)Nc2nc(-c3cccc(NS(=O)(=O)c4cccc5c(N(C)C)cccc45)c3)cs2)CC1 | 23.3%
O=C(CNC(=O)c1cccc2ccccc12)Nc1ccccc1Oc1ccc(O)cc1 | -13.9% [5 µM] (active)
O=C(Nc1cccnc1Nc1ccccc1)c1cn(Cc2cccc(Oc3ccccc3)c2)nn1 | 18.9%
COc1cc2cc(CN3CCN(c4nccc(-c5ccc6ccccc6c5)n4)CC3)c(=O)[nH]c2cc1OC | 9.75% (active)
Clc1ccc(Nc2nc(Nc3ccccc3)nc(Nc3ccc(-c4cc(-c5ccc(Cl)cc5)on4)cc3)n2)cc1 | 55.3%
Cc1ccccc1SSc1ccccc1C | 99.6%
O=C(/C(=C/c1ccc([N+](=O)[O-])cc1)SCc1ccc(F)cc1)c1ccc(F)cc1 | 68.8%
Cc1nc2ccc(-n3c(-c4ccc(Cl)cc4)nc4ccccc4c3=O)cc2n1Cc1ccccc1 | 78.2%
COc1ccc(C2CC(c3cccs3)=NN2c2ccc(S(=O)(=O)NC(=O)NCc3cccc(OC)c3)cc2)cc1 (stereo not given) | 103%
Cc1ccc(-c2c3c(N)nc(-c4cccnc4)nc3nc3c2c(C)nn3-c2ccccc2)cc1 | 95.6%
O=C(Cc1ccc(F)cc1)c1ccccc1 | 108%
CC1(C)N=C(N)N=C(N)N1c1cccc(CCCCOc2ccccc2)c1 | 13.6%
O=c1[nH]nc(-c2ccccc2)c2sc(NC(=S)Nc3ccc(Cl)cc3)nc12 | 72.6%
CCn1c(Sc2nnc(Nc3ccccc3)s2)nc2c1c(=O)n(C)c(=O)n2C | 113%
CC(C)C(C(=O)CCN(C)C)c1ccc(Cl)cc1 (stereo not given) | 81.4%
C[C@@H]1NC(=O)[C@H](Cc2ccccc2)N(Cc2cccnc2)C1=O | 103%
O=[N+]([O-])c1ccc(OCCCOc2ccccc2)cc1 | 95.5%
COc1ccc(-c2nc(-c3nc4cc(Cl)c(F)cc4[nH]3)c3ccccn23)cc1 | 46.4%
COc1cc(C2CC(c3ccccc3)=NN2C=O)ccc1Oc1nc2c(c(=O)n(C)c(=O)n2C)n1C (stereo not given) | 101%
